For six compounds, Potency and outcome results are on record in PubChem BioAssay (Tox21).

Several values for one entry are separate records, joined by “and”; a condition that tells them apart may be missing. Equal entries are not always repeated. Inconclusive results are not listed. Some structures have more than one record in an assay (separate samples or runs), and their calls can disagree. Activity calls are given as the source filed them. Unless noted, the call rests on the fitted dose curve; in most records, active means well fitted curve in the direction sought with a large enough effect in the repeat runs; inconclusive means weak or mixed curves; inactive means no such curve, though single readings can be large; an effect the other way counts as inactive or inconclusive.

In assay [1] the target is Estrogen receptor beta (Homo sapiens) (UniProt Q92731). As to the kind of experiment: qHTS assay to identify small molecule agonists of the estrogen receptor beta (ER-beta) signaling pathway (AID 1259377; active means well fitted activation curve with a large enough effect in the signal ratio in the repeat runs, not every such curve was filed as active; the % refers to the signal ratio; further: potency means the concentration at half of the fitted maximal effect). An outline of the steps:
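A UAS-controlled beta-lactamase reporter in ER-beta-UAS-bla HEK293T cells reports receptor activation. Compounds act for 16 hr at 37C in 2% charcoal-stripped serum, and a FRET substrate is read by fluorescence after 2 hours.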
For orientation: In qHTS, concentration-response curves come from the screen itself.

Assay [2] has the same target. As to the kind of experiment: qHTS assay to identify small molecule antagonists of the estrogen receptor beta (ER-beta) signaling pathway (AID 1259378; active means well fitted inhibition curve with a large enough effect in the signal ratio in the repeat runs, not every such curve was filed as active; the % refers to the signal ratio; further: potency means the concentration at half of the fitted maximal effect). An outline of the steps: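 Antagonist mode: compounds added to beta-lactamase reporter HEK293T ER-beta-UAS cells stimulated with E2 (1nM final), 16 hr at 37C. LiveBLAzer B/G FRET substrate, 2 hours room temperature, fluorescence read-out.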

Assay [3] can be described thus: qHTS assay to identify small molecule agonists of the androgen receptor (AR) signaling pathway in the presence of an antagonist - cell viability counter screen (AID 1259379). Further: nearly all actives have a fitted effect of over 25% in size. Further: potency means the concentration at half of the fitted maximal effect. An outline of the steps:
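In MDA-kb2 cells (human breast carcinoma, MMTV-luciferase), compounds at 15 concentrations plus 3.0uM nilutamide; 16 hr, 37C, 0% CO2; CellTiter-Fluor fluorescence read for viability.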

A short description of assay [4]: qHTS assay to identify small molecule agonists of the estrogen receptor beta (ER-beta) signaling pathway - cell viability counter screen (AID 1259380). Further: nearly all actives have a fitted effect of over 30% in size. Further: potency means the concentration at half of the fitted maximal effect. An outline of the steps: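 Viability of ER-beta-UAS-bla HEK293T cells was determined by CellTiter-Glo luminescence following 16 hr treatment with test compounds at 37C.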
Assay [5] is described as follows: qHTS assay to identify small molecule antagonists of the estrogen receptor beta (ER-beta) signaling pathway - cell viability counter screen (AID 1259382). Further: nearly all actives have a fitted effect of over 55% in size. Further: potency means the concentration at half of the fitted maximal effect. An outline of the steps:
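Tox21 10K library tested in qHTS format on ER-beta-bla HEK293T cells stimulated with 1nM E2; 16 hr treatment at 37C. Same-well CellTiter-Glo luminescence served as the cell viability measure.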

Assay [6] has as its target Estrogen receptor (Homo sapiens) (UniProt P03372). As to the kind of experiment: qHTS assay to identify small molecule agonists of the estrogen receptor alpha (ER-alpha) signaling pathway in the presence of an antagonist (AID 1259383; calls by dose curve; further: nearly all actives have a fitted effect of over 15% in size; further: potency means the concentration at half of the fitted maximal effect; on activation: top concentration of the series differs between compounds). The procedure, abridged: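 In VM7Luc4E2 cells, 4,000 per well, compounds at 15 concentrations were co-incubated 22hr at 37C with 10.0nM final ICI-182,780. Luminescence from the stably transfected 4×ERE-luciferase reporter was recorded 30min after ONE-Glo addition.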

A short description of assay [7]: qHTS assay to identify small molecule agonists or antagonists of the thyroid stimulating hormone receptor (TSHR) signaling pathway - wild type cell line counter screen (AID 1259384; calls by dose curve). The procedure, abridged: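 Counter screen in untransfected Hek293: compounds (15-point titration, triplicate) plus phosphodiesterase inhibitor Ro20-1724 added after 18 h plating; 30 min RT. Intracellular cAMP via competitive d2/cryptate immunoassay, 1 h incubation.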

The target of assay [8] is Thyrotropin receptor (Homo sapiens) (UniProt P16473). As to the kind of experiment: qHTS assay to identify small molecule antagonists of the thyroid stimulating hormone receptor (TSHR) signaling pathway (AID 1259385; calls by dose curve; further: nearly all actives have a fitted effect of over 20% in size). The procedure, abridged:
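Antagonist mode: compound-treated TSHR-expressing HEK293 cells were stimulated with 1.5 ng/mL TSH (final) in presence of Ro20-1724 for 30 min at RT. HTRF cAMP detection after 1 h; each compound tested at 15 concentrations, triplicate.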

The nature of assay [9]: qHTS assay to identify small molecule agonists of the estrogen receptor alpha (ER-alpha) signaling pathway in the presence of an antagonist - cell viability counter screen (AID 1259386).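 Further: series mostly up to about 92 µM; cells exposed to compounds for 22 h at 37 °C before the viability read; nearly all actives have a fitted effect of over 30% in size.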 The procedure, abridged: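 Fluorescent CellTiter-Fluor viability signal from VM7Luc4E2 cells, with the reagent added during the final hour of a 22hr compound exposure at 37C in the presence of 10.0nM ICI-182,780.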

Assay [10] addresses Progesterone receptor (Homo sapiens) (UniProt P06401). As to the kind of experiment: qHTS assay to identify small molecule agonists of the progesterone receptor (PR) signaling pathway (AID 1346784; calls by dose curve; further: nearly all actives have a fitted effect of over 30% in size). An outline of the steps:
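Agonist mode, quantitative HTS format in a HEK 293T line expressing a UAS-controlled beta-lactamase reporter; 16 hr compound exposure at 37C in 2% charcoal-stripped FBS, then LiveBLAzer B/G FRET fluorescence.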

The target is the same in assay [11]. As to the kind of experiment: qHTS assay to identify small molecule antagonists of the progesterone receptor (PR) signaling pathway (AID 1346795; active means well fitted inhibition curve with a large enough effect in the signal ratio in the repeat runs, not every such curve was filed as active; the % refers to the signal ratio; further: potency means the concentration at half of the fitted maximal effect). The procedure, abridged:
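HEK293T PR-UAS-bla reporter cells in charcoal-stripped serum (2%) received compound after a 6 hr settling period, followed by R5020 agonist at 1 nM final; 16 hr incubation preceded the FRET substrate step and fluorescence measurement.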

Assay [12] can be described thus: qHTS assay to identify small molecule antagonists of the progesterone receptor (PR) signaling pathway - cell viability counter screen (AID 1346798). Further: nearly all actives have a fitted effect of over 50% in size. Further: potency means the concentration at half of the fitted maximal effect. An outline of the steps:
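Same-well multiplex: after 16 hr at 37C with compound and R5020 stimulation, HEK293T cells carrying a UAS-bla reporter received LiveBLAzer substrate (2 hr RT), then CellTiter-Glo (30 min RT) for luminescent viability.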

Assay [13] in a line: qHTS assay to identify small molecule agonists of the progesterone receptor (PR) signaling pathway - cell viability counter screen (AID 1346799; calls by dose curve; further: nearly all actives have a fitted effect of over 45% in size; further: potency means the concentration at half of the fitted maximal effect). An outline of the steps: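 Counter screen for cytotoxicity: compound-treated PR-UAS-bla HEK293T cells (16 hr, 37C, 5% CO2) were assayed with CellTiter-Glo, luminescence measured after 30 min at room temperature.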
The nature of assay [14]: qHTS assay to identify small molecule antagonists of the TGF-beta/Smad signaling pathway - cell viability counter screen (AID 1346824). Further: nearly all actives have a fitted effect of over 50% in size. Further: potency means the concentration at half of the fitted maximal effect. The procedure, abridged:
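Cytotoxicity counter-screen run in the same wells as the beta-lactamase Smad reporter read: CellTiter-Glo luminescence after 30 min at room temperature. HEK 293T SBE-bla cells had 5 hr compound exposure at 37 C with TGF-beta1 (0.25 ng/mL stock).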

A short description of assay [15]: qHTS assay to identify small molecule agonists of the TGF-beta/Smad signaling pathway - cell viability counter screen (AID 1346829). Further: nearly all actives have a fitted effect of over 45% in size. Further: potency means the concentration at half of the fitted maximal effect. An outline of the steps: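 Same-well cytotoxicity: CellTiter-Glo added after the 2 hr room-temperature beta-lactamase substrate step, luminescence measured 30 min later; cells had 5 hr of compound at 37 C.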
A short description of assay [16]: qHTS assay to identify small molecule agonists of the TGF-beta/Smad signaling pathway (AID 1346859; active means well fitted activation curve with a large enough effect in the signal ratio in the repeat runs, not every such curve was filed as active; the % refers to the signal ratio; further: series mostly up to about 77 µM). The procedure, abridged: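 Smad-responsive beta-lactamase reporter cells (HEK 293T) received compounds from DMSO stocks after overnight attachment, were incubated 5 hr, then treated 2 hr with FRET substrate before dual-emission fluorescence measurement (405 nm excitation).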

For assay [17], the target named is Thyrotropin-releasing hormone receptor (Homo sapiens) (UniProt P34981). As to the kind of experiment: qHTS assay to identify small molecule antagonists of the thyrotropin-releasing hormone receptor (TRHR) signaling pathway (AID 1346877; active means well fitted inhibition curve with a large enough effect in the repeat runs, not every such curve was filed as active; further: series mostly up to about 51 µM). The procedure, abridged: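 In this cell-based calcium flux format, HEK293 cells expressing TRHR received test compound for 5 min before the agonist TRH (1 nM final). Dye loading lasted 2 h at 37 °C.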
Thyrotropin-releasing hormone receptor (Homo sapiens), sequence (P34981 whole entry, looked up): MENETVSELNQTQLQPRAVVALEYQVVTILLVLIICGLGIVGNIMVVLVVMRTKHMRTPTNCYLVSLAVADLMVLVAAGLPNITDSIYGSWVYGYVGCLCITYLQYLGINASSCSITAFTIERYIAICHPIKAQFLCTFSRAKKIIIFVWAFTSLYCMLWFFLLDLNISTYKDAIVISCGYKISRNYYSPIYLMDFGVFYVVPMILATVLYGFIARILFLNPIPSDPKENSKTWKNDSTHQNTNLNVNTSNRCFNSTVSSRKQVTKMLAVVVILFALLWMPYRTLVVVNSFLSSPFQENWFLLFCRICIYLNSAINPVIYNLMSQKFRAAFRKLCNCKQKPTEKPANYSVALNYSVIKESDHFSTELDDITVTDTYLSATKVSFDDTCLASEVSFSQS

Assay [18] shares this target. As to the kind of experiment: qHTS assay to identify small molecule agonists of the thyrotropin-releasing hormone receptor (TRHR) signaling pathway (AID 1346891; calls by dose curve; further: series mostly up to about 58 µM). The procedure, abridged:
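Agonist-mode calcium mobilisation screen: TRHR-transfected HEK293 cells cultured overnight (18 h), dye-loaded for 2 h at 37 °C, exposed to compounds, and monitored by fluorescence for 3 min.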

Assay [19] is described as follows: Human pregnane X receptor (PXR) small molecule agonists, qHTS cell viability counter screen (AID 1346977). Further: nearly all actives have a fitted effect of over 50% in size. Further: potency means the concentration at half of the fitted maximal effect. An outline of the steps: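 Measures live-cell protease fluorescence (CellTiter-Fluor) in PXR-Luc HepG2 cells treated 24hr with compounds at 37C. Cells had 5hr to attach before pin transfer of DMSO solutions.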

Progesterone receptor (Homo sapiens), sequence (P06401 whole entry, looked up): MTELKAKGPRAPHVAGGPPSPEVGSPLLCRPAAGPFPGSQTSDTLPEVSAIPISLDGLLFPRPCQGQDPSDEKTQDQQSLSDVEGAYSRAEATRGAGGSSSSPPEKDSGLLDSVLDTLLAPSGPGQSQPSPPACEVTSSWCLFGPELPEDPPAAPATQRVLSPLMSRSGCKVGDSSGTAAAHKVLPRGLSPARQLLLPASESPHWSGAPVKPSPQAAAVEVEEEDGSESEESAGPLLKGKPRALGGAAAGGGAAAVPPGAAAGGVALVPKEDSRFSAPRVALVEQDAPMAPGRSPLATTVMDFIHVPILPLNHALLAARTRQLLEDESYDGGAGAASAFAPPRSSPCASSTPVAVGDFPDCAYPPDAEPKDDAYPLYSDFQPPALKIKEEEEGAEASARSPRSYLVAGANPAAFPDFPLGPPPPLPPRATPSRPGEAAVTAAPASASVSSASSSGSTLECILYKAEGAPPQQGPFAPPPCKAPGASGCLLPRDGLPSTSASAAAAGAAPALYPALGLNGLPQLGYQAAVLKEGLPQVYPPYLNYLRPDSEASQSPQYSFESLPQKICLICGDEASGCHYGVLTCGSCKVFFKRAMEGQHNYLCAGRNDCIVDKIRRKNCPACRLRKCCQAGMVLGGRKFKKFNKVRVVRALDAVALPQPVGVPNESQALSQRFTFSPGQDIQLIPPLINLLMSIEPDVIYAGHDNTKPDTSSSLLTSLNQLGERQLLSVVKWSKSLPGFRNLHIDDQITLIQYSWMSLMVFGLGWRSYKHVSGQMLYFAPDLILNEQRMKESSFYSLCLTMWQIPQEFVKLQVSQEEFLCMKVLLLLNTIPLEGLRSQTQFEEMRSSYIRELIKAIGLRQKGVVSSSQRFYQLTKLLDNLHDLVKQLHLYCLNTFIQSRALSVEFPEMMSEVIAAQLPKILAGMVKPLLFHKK
Estrogen receptor (Homo sapiens), sequence (P03372 whole entry, looked up): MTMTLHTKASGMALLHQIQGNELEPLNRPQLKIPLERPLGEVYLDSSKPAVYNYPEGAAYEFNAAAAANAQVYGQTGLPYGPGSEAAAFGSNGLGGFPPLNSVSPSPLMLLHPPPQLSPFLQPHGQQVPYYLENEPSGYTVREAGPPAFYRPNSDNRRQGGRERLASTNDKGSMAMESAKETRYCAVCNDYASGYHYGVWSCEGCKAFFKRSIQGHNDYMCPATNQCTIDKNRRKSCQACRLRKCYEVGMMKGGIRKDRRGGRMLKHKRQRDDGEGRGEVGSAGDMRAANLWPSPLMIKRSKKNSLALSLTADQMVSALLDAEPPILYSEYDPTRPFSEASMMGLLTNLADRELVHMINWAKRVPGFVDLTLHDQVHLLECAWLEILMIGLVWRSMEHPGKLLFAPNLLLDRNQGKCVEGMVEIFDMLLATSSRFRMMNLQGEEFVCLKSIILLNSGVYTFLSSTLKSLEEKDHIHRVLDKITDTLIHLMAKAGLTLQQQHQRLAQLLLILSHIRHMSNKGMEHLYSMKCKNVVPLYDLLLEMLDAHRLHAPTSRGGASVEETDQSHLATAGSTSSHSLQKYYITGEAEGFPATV
Thyrotropin receptor (Homo sapiens), sequence (P16473 whole entry, looked up): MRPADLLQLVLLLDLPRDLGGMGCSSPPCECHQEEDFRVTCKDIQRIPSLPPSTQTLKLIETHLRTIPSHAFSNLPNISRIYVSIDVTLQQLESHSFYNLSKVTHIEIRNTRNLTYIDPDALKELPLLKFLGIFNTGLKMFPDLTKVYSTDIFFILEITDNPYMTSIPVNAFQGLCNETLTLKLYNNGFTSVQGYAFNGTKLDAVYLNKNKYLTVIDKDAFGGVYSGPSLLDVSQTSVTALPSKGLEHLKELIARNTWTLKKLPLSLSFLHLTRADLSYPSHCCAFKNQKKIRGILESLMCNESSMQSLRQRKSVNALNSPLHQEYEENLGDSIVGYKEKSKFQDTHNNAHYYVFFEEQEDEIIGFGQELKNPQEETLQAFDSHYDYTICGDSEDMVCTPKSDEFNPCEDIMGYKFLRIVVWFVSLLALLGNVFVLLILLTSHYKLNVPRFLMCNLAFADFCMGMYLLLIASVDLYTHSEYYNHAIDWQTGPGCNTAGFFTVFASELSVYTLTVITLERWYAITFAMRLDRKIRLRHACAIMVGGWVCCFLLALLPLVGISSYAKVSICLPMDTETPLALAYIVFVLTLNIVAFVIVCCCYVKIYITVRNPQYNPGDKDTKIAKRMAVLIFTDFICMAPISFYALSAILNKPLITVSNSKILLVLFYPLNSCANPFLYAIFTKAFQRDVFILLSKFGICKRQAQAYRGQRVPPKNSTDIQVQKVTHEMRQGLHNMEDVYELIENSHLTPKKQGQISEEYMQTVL
Estrogen receptor beta (Homo sapiens), sequence (Q92731 whole entry, looked up): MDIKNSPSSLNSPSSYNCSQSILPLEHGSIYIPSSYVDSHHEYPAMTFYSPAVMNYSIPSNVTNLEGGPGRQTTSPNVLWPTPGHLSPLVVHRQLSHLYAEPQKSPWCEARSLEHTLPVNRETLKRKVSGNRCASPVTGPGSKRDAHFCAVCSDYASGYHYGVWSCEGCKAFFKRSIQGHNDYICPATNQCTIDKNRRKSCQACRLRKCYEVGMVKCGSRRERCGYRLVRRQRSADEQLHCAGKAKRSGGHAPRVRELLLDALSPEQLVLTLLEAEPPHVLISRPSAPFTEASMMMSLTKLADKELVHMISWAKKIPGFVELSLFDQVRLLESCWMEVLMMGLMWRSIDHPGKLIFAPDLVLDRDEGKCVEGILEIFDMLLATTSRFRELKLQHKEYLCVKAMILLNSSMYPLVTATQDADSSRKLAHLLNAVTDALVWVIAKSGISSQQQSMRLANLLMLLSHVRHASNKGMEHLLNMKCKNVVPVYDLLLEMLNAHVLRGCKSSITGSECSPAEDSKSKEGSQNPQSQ

As to `CCCCCCCC(=O)OCC(COC(=O)CCCCCCC)OC(=O)CCCCCCC`, the Potency entry in assay [1], in assay [2], in assay [3], in assay [4], in [5] and in assay [6] was “inactive” throughout. Moreover, the Potency entry in assay [7], in assay [8], in assay [9], in assay [10], in [11] and in assay [12] was “inactive” each time. The Potency result in assay [13], in assay [14], in assay [15], in [17], in [18] and in assay [19] was “inactive” in each case. Also, in [16], the outcome was inactive.
Take `Nc1c2c(nc3ccccc13)CCCC2`: the Potency entry in assay [1], in assay [2], in assay [3], in assay [4], in [5] and in [6] was “inactive” each time. In addition, the Potency entry in assay [7], in assay [8], in assay [9], in assay [10], in assay [11] and in assay [12] was “inactive” each time. The Potency entry in [13], in assay [15], in assay [17] and in assay [18] was “inactive” each time. In addition, in assay [16], the call was inactive. Moreover, in assay [19], the Potency was 54.5 µM (active).
With `Nc1ccc(S(N)(=O)=O)cc1`, the Potency result in assay [1], in [2], in assay [3], in [4], in assay [5] and in assay [7] was “inactive” each time. Further, the Potency result in [8], in assay [9], in assay [10], in assay [11], in assay [12] and in assay [13] was “inactive” each time. In addition, the Potency entry in assay [14], in assay [15], in assay [17], in [18] and in assay [19] was “inactive” each time. The call in assay [16] was inactive.
On to `CCCCCCCCCCCCCCCC[N+](C)(C)Cc1ccccc1`, for which the Potency result in [1], in assay [6], in [9], in [10], in assay [11] and in assay [17] was “inactive” throughout. Also, the Potency entry in assay [18] was “inactive”. The Potency in assay [3] was 35.5 µM (active) and 55.5 µM (active); in assay [4], 14.1 µM (active) and 22.1 µM (active) and 11.9 µM (active); in [5], 35.5 µM (active) and 17.5 µM (active) and 10.6 µM (active); in assay [12], 24.8 µM (active); in assay [13] it was 10 µM (active) and 12.4 µM (active) and 6.68 µM (active); in assay [14], 56.7 µM (active) and 49.8 µM (active). In addition, the Potency in assay [15] was 45 µM (active) and 39.6 µM (active) and 19 µM (active). In assay [16], the compound was called inactive.
`CC(C)C(=O)Nc1ccc([N+](=O)[O-])c(C(F)(F)F)c1`: the Potency entry in assay [1], in [5], in assay [6], in assay [7], in [8] and in assay [10] was “inactive” each time. The Potency entry in [12], in assay [13], in assay [14], in [15], in assay [17] and in assay [18] was “inactive” throughout. For the same compound, the Potency in [2] is 54.5 µM (active) and inactive; in [4], “inactive and 24.3 µM (active)”; in [11] it was 25 µM (active); in assay [19], 50.1 µM (active) and inactive. Further, the result in [16] was inactive.
Regarding `NC1CCCCC1`, the Potency in assay [1] is 2.75 µM (active) and inactive; in [6] it was 1.09 µM (active) and inactive. For the same compound, the Potency entry in assay [2], in [3], in assay [4], in assay [5], in assay [7] and in [8] was “inactive” each time. The Potency entry in assay [9], in [10], in assay [11], in assay [12], in assay [13] and in assay [15] was “inactive” each time. Also, the Potency entry in [17], in [18] and in assay [19] was “inactive” throughout. In addition, in [16], the result was inactive.
